# Active and inactive are the calls of the source.
# Assays:
# [1] = optical density shifts of acrAB sulA E. coli – strain DRC41, OD650, 48 h, E. coli filamentation inducer project, primary screen (AID 1152); settings: higher = more signal, called active from +8 up or from −8 down;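 further: E. coli MC1000 strain DRC41 lacking acrAB efflux pump and sulA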
# [2] = probe aLefty1 binding on compound microarray – biochemical, small-molecule microarray, 635/667 nm fluorescence, primary screen (AID 1153); settings: higher = more signal;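 further: score merges spot fluorescence with signal-to-noise ratio from the scanned slide images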
# [3] = plasmodial surface anion channel blockers, osmotic lysis – cell-based, P. falciparum Indochina, OD700, 1 h, primary screen (AID 1154); settings: P. falciparum Indochina infected RBC osmotic lysis, higher = more signal, called active from +8 up or from −8 down
# [4] = plasmodial surface anion channel blockers, osmotic lysis – cell-based, P. falciparum Indochina, OD700, 2 h, primary screen (AID 1155);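 further: lysis reports solute entry through the parasite surface anion channel PSAC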; settings: P. falciparum Indochina infected erythrocytes, higher = more signal, called active from +8 up or from −8 down
# [5] = changes in parasitized red cell lysis, either direction – P. falciparum Indochina, OD700, 3 h, PSAC antagonist project, primary screen (AID 1156); settings: P. falciparum-infected erythrocytes, osmotic lysis, higher = more signal, called active from +8 up or from −8 down
# [6] = plasmodial surface anion channel blockers, osmotic lysis – cell-based, P. falciparum Indochina, OD700, 18 h, primary screen (AID 1157); settings: P. falciparum Indochina infected erythrocytes, osmotic lysis OD700, 18 h; higher = more signal, called active from +8 up or from −8 down
# [7] = S6 kinase pathway phospho-S6 level changes – cell-based, A549, cytoblot, luminescence, serum-stimulated, primary screen (AID 1158); settings: 5 h, higher = more signal;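 further: serum-stimulated A549 lung adenocarcinoma cells; signal is phosphorylated S6 detected by cytoblot immunostaining with HRP secondary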
# [8] = target: NADPH oxidase 2 (Homo sapiens) (UniProt P04839); experiment: compounds shifting NOX2 Amplex Red fluorescence – cell-based, HEK293-NOX2, PMA-stimulated, NOX inhibitor project, primary screen (AID 1159); settings: 45 min, higher = more signal, called active from +8 up or from −8 down; further: test concentration not given here
# [9] = target: NADPH oxidase 4 (Homo sapiens) (UniProt Q9NPH5); experiment: compounds shifting NOX4 Amplex Red fluorescence – cell-based, HEK293-NOX4, tetracycline-induced, NOX inhibitor project, primary screen (AID 1160); settings: HEK293-NOX4, Amplex Red H2O2 fluorescence, 45 min; higher = more signal, called active from +8 up or from −8 down
# [10] = target: NADPH oxidase 5 (Homo sapiens) (UniProt Q96PH1); experiment: compounds shifting NOX5 Amplex Red fluorescence – cell-based, HEK293-NOX5, NOX inhibitor project, primary screen (AID 1161); settings: HEK293-NOX5, ionomycin, 45 min, higher = more signal
# [11] = compound effects on lung adenocarcinoma cell viability – A549, calcein-AM fluorescence, 48 h, basal, profiling panel (AID 1162); settings: higher = more signal; further: test concentration not given here
# [12] = compound effects on differentiated 3T3-L1 adipocyte viability – cell-based, 3T3-L1 adipocytes, calcein-AM fluorescence, 48 h, basal, profiling panel (AID 1163); settings: 3T3-L1 adipocytes viability, higher = more signal; further: test concentration not given here
# [13] = compound effects on hepatocellular carcinoma cell viability – HepG2, calcein-AM fluorescence, 48 h, basal, profiling panel (AID 1164); settings: higher = more signal; further: test concentration not given here
# [14] = compound effects on multiple myeloma cell viability – MM1S, calcein-AM fluorescence, 48 h, basal, profiling panel (AID 1165); settings: higher = more signal;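 further: viability of MM1S multiple myeloma cells under basal unstimulated conditions; test concentration not given here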
# [15] = calcein-AM signal in unstimulated myeloma cells – cell-based, calcein-AM fluorescence, 48 h, PK04 Diversity Set, profiling panel (AID 1166); settings: RPMI8226 myeloma viability, higher = more signal;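 further: cells grown under basal conditions without added stimulus; test concentration not given here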
# [16] = JC-1 mitochondrial signal, unstimulated HepG2 cells – cell-based, JC-1 fluorescence, 24 h, 100 nL compound, profiling panel (AID 1167); settings: HepG2 mitochondrial potential, higher = more signal; further: test concentration not given here
# [17] = JC-1 mitochondrial signal, unstimulated adipocytes – cell-based, JC-1 fluorescence, 3T3-L1 adipocytes, 24 h, 100 nL compound, profiling panel (AID 1168); settings: JC-1 mitochondrial fluorescence, higher = more signal, called active from +8 up or from −8 down; further: test concentration not given here
# [18] = JC-1 mitochondrial signal, unstimulated myeloma cells – cell-based, JC-1 fluorescence, RPMI8226, 24 h, 100 nL compound, profiling panel (AID 1169); settings: JC-1 mitochondrial potential fluorescence, higher = more signal; further: test concentration not given here
# [19] = JC-1 mitochondrial signal, unstimulated MM1S myeloma – cell-based, JC-1 fluorescence, 24 h, 100 nL compound, profiling panel (AID 1170); settings: MM1S mitochondrial potential, higher = more signal; further: test concentration not given here
# [20] = resazurin metabolic signal in A549 cells – cell-based, resazurin fluorescence, 24 h, PK04 Diversity Set, profiling panel (AID 1171); settings: A549 viability, higher = more signal, called active from +8 up or from −8 down; further: test concentration not given here
# Chain of NADPH oxidase 4 (Homo sapiens) (Q9NPH5 whole entry, looked up): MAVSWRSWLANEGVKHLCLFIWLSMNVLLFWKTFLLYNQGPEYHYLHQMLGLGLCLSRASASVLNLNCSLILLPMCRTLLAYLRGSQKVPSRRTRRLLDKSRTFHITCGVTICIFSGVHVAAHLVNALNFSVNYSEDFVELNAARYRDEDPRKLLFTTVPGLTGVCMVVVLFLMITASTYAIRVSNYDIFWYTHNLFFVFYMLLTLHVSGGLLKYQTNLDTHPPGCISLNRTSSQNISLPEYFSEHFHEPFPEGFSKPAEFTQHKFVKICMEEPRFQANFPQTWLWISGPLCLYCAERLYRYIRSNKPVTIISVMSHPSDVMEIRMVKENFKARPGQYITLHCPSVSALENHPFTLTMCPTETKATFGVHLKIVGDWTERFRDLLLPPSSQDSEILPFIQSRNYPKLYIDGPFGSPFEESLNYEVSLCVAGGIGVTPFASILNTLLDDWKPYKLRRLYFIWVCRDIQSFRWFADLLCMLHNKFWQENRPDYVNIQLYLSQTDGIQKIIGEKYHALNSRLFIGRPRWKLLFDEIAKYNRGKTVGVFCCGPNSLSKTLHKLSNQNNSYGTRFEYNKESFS
# Chain of NADPH oxidase 5 (Homo sapiens) (Q96PH1 whole entry, looked up): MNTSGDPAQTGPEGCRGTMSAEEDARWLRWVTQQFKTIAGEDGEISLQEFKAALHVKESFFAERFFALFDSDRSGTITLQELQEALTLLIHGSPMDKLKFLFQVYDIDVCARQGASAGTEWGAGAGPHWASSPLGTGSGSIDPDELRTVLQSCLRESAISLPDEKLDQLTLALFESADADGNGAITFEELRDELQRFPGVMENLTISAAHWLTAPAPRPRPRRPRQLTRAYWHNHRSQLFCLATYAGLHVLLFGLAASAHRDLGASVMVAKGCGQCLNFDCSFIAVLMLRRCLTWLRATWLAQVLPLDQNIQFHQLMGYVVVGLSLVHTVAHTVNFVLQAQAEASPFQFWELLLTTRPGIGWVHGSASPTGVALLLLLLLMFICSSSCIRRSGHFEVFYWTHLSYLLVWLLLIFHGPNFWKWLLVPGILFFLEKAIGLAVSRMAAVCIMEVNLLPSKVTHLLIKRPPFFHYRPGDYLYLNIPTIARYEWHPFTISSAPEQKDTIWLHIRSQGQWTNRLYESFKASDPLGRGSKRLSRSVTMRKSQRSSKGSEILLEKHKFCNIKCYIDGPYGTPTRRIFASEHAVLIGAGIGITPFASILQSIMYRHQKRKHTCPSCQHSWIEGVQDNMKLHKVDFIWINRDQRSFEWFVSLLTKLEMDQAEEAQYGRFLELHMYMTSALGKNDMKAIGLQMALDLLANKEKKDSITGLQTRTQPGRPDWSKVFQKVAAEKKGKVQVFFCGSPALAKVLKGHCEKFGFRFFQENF
# Chain of NADPH oxidase 2 (Homo sapiens) (P04839 whole entry, looked up): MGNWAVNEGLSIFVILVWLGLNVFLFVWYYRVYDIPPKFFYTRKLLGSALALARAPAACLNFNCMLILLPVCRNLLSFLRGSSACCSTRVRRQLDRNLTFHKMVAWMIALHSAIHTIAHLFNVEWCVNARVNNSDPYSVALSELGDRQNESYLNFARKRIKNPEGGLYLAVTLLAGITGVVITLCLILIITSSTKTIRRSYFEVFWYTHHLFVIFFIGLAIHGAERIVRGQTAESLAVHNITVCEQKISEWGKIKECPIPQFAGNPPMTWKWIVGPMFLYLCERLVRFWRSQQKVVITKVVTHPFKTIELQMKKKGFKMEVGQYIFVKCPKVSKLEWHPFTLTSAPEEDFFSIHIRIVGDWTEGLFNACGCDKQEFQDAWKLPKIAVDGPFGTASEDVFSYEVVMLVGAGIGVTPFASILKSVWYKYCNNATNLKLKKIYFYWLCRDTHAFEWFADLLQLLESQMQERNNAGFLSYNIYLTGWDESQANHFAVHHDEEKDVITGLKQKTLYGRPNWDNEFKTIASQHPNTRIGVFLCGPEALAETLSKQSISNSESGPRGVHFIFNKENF
SMILES,z-score [1],composite z-score [2],z-score [3],z-score [4],z-score [5],z-score [6],z-score [7],z-score [8],z-score [9],z-score [10],z-score [11],z-score [12],z-score [13],z-score [14],z-score [15],z-score [16],z-score [17],z-score [18],z-score [19],z-score [20]
CCOC(=O)[C@H](CC(C)C)NC(=O)CCC1CC(OC(=O)NCCc2ccc(F)cc2)CC2(CCCC(COC(=O)NCc3cccc(C(F)(F)F)c3)O2)O1 (stereo not given in full),0.265 (inactive),0.0437,6.76 (inactive),0.968 (inactive),0.0716 (inactive),0.127 (inactive),-0.276,0.61 (inactive),0.703 (inactive),0.401,-0.366,-0.289,-0.581,-3.37,0.277,-0.471,-0.512 (inactive),0.652,-0.0831,-0.209 (inactive)
CCN(CC)CC(O)CN1CCCCc2nc(C)c(C)cc21 (stereo not given),0.219 (inactive),-0.0544,-0.446 (inactive),-1.31 (inactive),0.273 (inactive),-1.55 (inactive),1.43,0.776 (inactive),-0.622 (inactive),0.419,-0.0127,-0.054,0.776,0.288,0.378,0.68,0.109 (inactive),0.316,-0.989,0.985 (inactive)
O=C1[C@H]2[C@H]3[C@H](O)[C@H](O)CC(=NO[C@@H]4O[C@H](CO)[C@@H](O)[C@H](O)[C@H]4O)[C@@H]3CC[C@H]2C(=O)N1C1CCCCC1,0.381 (inactive),-0.126,0.785 (inactive),0.636 (inactive),1.04 (inactive),0.228 (inactive),0.322,-0.336 (inactive),0.607 (inactive),0.573,0.646,-0.235,0.521,0.547,0.776,1.09,-0.229 (inactive),0.169,-1.25,-0.934 (inactive)
O=C(NN=C1C[C@@H](O)[C@@H](O)[C@@H]2[C@@H]3C(=O)N(Cc4ccc5c(c4)OCO5)C(=O)[C@@H]3CC[C@@H]12)OCc1ccccc1,-0.989 (inactive),0.184,6.62 (inactive),-0.207 (inactive),0.465 (inactive),-1.85 (inactive),-0.0564,-1.78 (inactive),-1.08 (inactive),-1.39,-0.592,0.911,-0.423,0.291,-0.531,0.222,0.243 (inactive),0.967,-1.65,0.729 (inactive)
CCO[C@H](c1cc(OC)cc([N+](=O)[O-])c1OC)[C@H](C)[C@@H](OC)[C@H](C)C=CCC(=O)OC,-0.321 (inactive),0.0367,2.26 (inactive),0.282 (inactive),0.528 (inactive),0.318 (inactive),-0.421,-1.73 (inactive),-0.442 (inactive),-1.11,0.207,-0.402,0.513,0.0601,0.824,-0.524,-0.476 (inactive),-0.441,-0.236,0.319 (inactive)
CC(CCN1CCc2nc(-c3ccccc3)c(-c3ccccc3)cc2C1)=NO[C@H](C)c1cn([C@H](CO)Cc2ccccc2)nn1,-1.52 (inactive),0.057,1.6 (inactive),0.147 (inactive),1.16 (inactive),0.293 (inactive),-0.746,-4.57 (inactive),-0.31 (inactive),-1.75,0.75,0.23,0.603,-1.31,0.163,2.57,-1.49 (inactive),1.02,0.428,-0.167 (inactive)
COc1ccc(OC[C@@H]2CC3[C@@H](c4ccc(Br)cc4)[C@H](C)CC[C@H]3C(=O)O2)cc1 (stereo not given in full),-0.594 (inactive),-0.106,4.49 (inactive),1.7 (inactive),0.85 (inactive),0.759 (inactive),0.338,-0.803 (inactive),-0.178 (inactive),-0.351,0.228,0.0081,0.139,0.332,-0.204,-0.96,0.533 (inactive),0.196,0.0404,0.582 (inactive)
CC(C)[C@@H](OCc1ccccc1)[C@H](C)C=NOC[C@@H](O)[C@H]1O[C@@H]2OC(C)(C)O[C@@H]2[C@H]1O,-1.74 (inactive),-0.25,0.0248 (inactive),-0.211 (inactive),0.122 (inactive),0.124 (inactive),-0.898,1.09 (inactive),-1.94 (inactive),0.165,-0.205,-0.132,-0.292,0.592,0.322,-0.719,-1.58 (inactive),0.13,0.461,-0.665 (inactive)
COc1ccc(COC(=O)NN=C2C[C@@H](O)[C@@H](O)[C@@H]3[C@@H]4C(=O)N([C@@H](C)c5ccccc5)C(=O)[C@@H]4CC[C@H]23)cc1,0.486 (inactive),0.751,7.67 (inactive),0.805 (inactive),-0.0805 (inactive),0.501 (inactive),-0.34,0.947 (inactive),0.672 (inactive),-0.419,-0.0502,0.155,-0.791,0.145,-0.486,-0.888,-0.653 (inactive),-0.0767,0.493,0.541 (inactive)
C[C@@H]1C=CCC(=O)OC[C@H](C)C(=O)N[C@@H](Cc2ccccc2)C(=O)OC1,-0.596 (inactive),-0.0287,0.296 (inactive),-0.506 (inactive),-0.307 (inactive),-1.2 (inactive),0.826,-0.348 (inactive),-0.928 (inactive),-0.396,-0.88,2.49,0.499,-0.295,-0.371,0.662,0.55 (inactive),0.803,0.382,0.168 (inactive)
CO[C@@H]1[C@H](O)CO[C@H]1C=Cc1ccccc1,-0.0624 (inactive),-0.0559,2.7 (inactive),0.178 (inactive),0.837 (inactive),-0.0932 (inactive),0.722,-0.403 (inactive),-0.898 (inactive),1.23,0.998,1.12,-0.0866,0.018,-0.664,0.161,-0.267 (inactive),0.337,0.859,-0.587 (inactive)
CCC1=NOC(CCC2CC(OC(=O)NCc3cccc4c3OCO4)CC3(CCCC(COC(=O)NCCc4ccc(Cl)cc4)O3)O2)C1 (stereo not given),0.13 (inactive),-0.103,0.78 (inactive),-0.172 (inactive),-0.747 (inactive),-0.268 (inactive),-0.695,1.28 (inactive),0.891 (inactive),0.984,-0.584,-0.55,-0.303,0.396,-0.961,-0.803,0.453 (inactive),0.0772,-0.398,0.137 (inactive)
CC(CCC(=O)OC[C@H]1O[C@H](C#Cc2ccccc2)C=C[C@@H]1Oc1ccc(C)cc1)=NOC[C@@H](C)[C@H](OCc1ccccc1)C(C)C,-0.321 (inactive),-0.378,0.551 (inactive),0.498 (inactive),0.901 (inactive),0.392 (inactive),-0.0916,1.21 (inactive),1.16 (inactive),0.919,-0.284,0.0487,-0.489,-1.44,0.164,-0.043,-1.77 (inactive),1.06,-0.327,0.865 (inactive)
CCOC(=O)[C@H](CC(C)C)NC(=O)CCC1CC(OC(=O)NCc2ccc3c(c2)OCO3)CC2(CCCC(COC(=O)NCCOC)O2)O1 (stereo not given in full),-2.3 (inactive),0.292,1.3 (inactive),0.529 (inactive),-0.535 (inactive),0.0508 (inactive),-0.421,-0.288 (inactive),-0.0492 (inactive),0.144,0.0414,-0.453,-0.0998,-0.418,0.457,0.11,0.65 (inactive),0.413,-0.359,0.689 (inactive)
COc1ccc(COC(=O)NN=C2C[C@@H](O)[C@@H](O)[C@@H]3[C@@H]4C(=O)N(c5cccc(Oc6ccccc6)c5)C(=O)[C@@H]4CC[C@H]23)cc1,0.249 (inactive),0.4,3.48 (inactive),-0.469 (inactive),1.89 (inactive),-2.15 (inactive),0.0187,-1.26 (inactive),-1.6 (inactive),-1.49,-0.777,0.487,-0.634,0.0646,-1.2,0.89,-1.78 (inactive),0.197,-1.73,1.29 (inactive)
CC(CCC(=O)OC[C@H]1O[C@H](C#Cc2ccccc2)C=C[C@@H]1Oc1ccc(C)cc1)=NOC(C)CN1CCCc2nc(C)c(C)cc21 (stereo not given in full),-0.651 (inactive),0.106,5.4 (inactive),0.859 (inactive),0.785 (inactive),0.735 (inactive),-0.624,-0.866 (inactive),-0.435 (inactive),-0.297,-0.177,-0.271,0.267,-2.18,-1.39,0.542,-2.38 (inactive),-0.7,-0.74,-0.719 (inactive)
